# FLuc counter: inhibits or activates purified firefly luciferase, miR-21 counter-screen; P08659; purified FLuc, Km substrates, luminescence inhibition; Potency, µM (highest dose often 57.5 µM), inactives show top-dose activity change, negative = inhibition, usual class: inhibitors; 360,000 compounds, 6.9% hits; AID 588342;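 note: plate controls were vehicle for no effect and reference inhibitor for full effect; nearly all actives have a fitted effect of over 55% in size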
# Target sequence (P08659 whole entry, looked up): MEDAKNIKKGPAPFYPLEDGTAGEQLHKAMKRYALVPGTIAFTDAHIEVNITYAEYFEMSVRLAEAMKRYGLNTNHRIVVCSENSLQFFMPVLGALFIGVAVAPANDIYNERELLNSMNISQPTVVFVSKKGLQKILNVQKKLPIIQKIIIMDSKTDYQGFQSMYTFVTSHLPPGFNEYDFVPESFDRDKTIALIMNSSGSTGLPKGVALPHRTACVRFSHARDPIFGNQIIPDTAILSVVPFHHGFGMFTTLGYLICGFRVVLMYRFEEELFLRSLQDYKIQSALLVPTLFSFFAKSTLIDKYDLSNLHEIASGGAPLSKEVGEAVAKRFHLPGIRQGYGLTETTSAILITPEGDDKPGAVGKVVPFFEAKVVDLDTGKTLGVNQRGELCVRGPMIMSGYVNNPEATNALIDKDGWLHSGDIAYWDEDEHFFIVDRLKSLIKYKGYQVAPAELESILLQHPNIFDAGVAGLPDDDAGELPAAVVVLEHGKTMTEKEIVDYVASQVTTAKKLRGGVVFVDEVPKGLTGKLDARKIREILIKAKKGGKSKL
#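 Biochemical qHTS of compounds, final roughly 60 µM downward over six points, against 10 nM purified firefly luciferase using Km concentrations of substrates (10 uM D-luciferin, 10 uM ATP) in Tris acetate pH 7.5 buffer; luminescence output.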
# ELG1 genotox: genotoxicity induction in ELG1-luciferase HEK293T cells; HEK293T ELG1-luciferase reporter, luminescence, 16 h; Potency, µM (top dose mostly 46 µM), inactives show at the highest dose activity change, positive = activation, hits mostly activators; 330,000 compounds, 1.3% hits; AID 504466; note: % of control where 0% means no effect; nearly all actives have a fitted effect of over 60% in size
#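 Genotoxicity was scored as increased ELG1-luciferase reporter signal, measured by ONE-Glo luminescence (30 min, room temperature). Compound or vehicle exposure of the HEK293T reporter cells lasted 16 hr at 37°C.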
# SMN2 splice enh: increases expression of the SMN2 splice variant | HEK293 SMN2-luciferase splicing reporter, luminescence, 30-36 h | Potency, µM (titrated, usually from 46.1 µM), without a hit: at the top dose activity change, positive = activation, most hits filed as activators | 210,000 compounds, 2.8% hits | AID 1458; note: % of control where 0% means no effect; nearly all actives have a fitted effect of over 55% in size
#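 qHTS luciferase splicing reporter: luminescence rises when SMN2 exon 7 is included in transfected HEK293 cells. Compound exposure lasted 30-36 h at 37C, with 4.5 mM final sodium butyrate as control, followed by a ONE-Glo read.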
# ELG1 DNA repair: ELG1-dependent DNA repair inhibition; AID 504467; Potency, µM (series often up to 46.1 µM), inactives show at the top dose activity change, negative = inhibition, most hits filed as inhibitors; 330,000 compounds, 2.3% hits; HEK293T ELG1-luciferase reporter, luminescence, 16 h; DNA damage induced by 5-fluorouridine; note: % is set by controls: 0 for no effect and ±100 for the full control effect; nearly all actives have a fitted effect of over 55% in size
#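 Reporter activity after DNA damage by 5-fluorouridine is monitored. Compound-treated cells incubate 16 hr at 37 °C, then ONE-Glo is added for 30 min before luminescence reading.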
# Rab9 promoter act: activates the Rab9 promoter; Potency, µM (titrated, usually from 9.22 µM), for inactives: at the highest dose activation, negative = inhibition, actives largely listed as activators; Huh7 Rab9 promoter-luciferase reporter, luminescence, 24 h; 320,000 compounds, 2.8% hits; AID 485297; note: % of control where 0% means no effect; nearly all actives have a fitted effect of over 60% in size
#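 Huh7 cells stably carrying a Rab9 promoter-luciferase reporter, 1500 cells per well in OP-MEM I with 10% FBS, treated with compound 24 hours at 37C. Luciferase activity read by luminescence after 10 minutes with Amplite reagent.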
# NPC1 promoter act: activators of NPC1 promoter; Huh7 NPC1 promoter luciferase reporter, 24 h; Potency, µM (doses to about 9.22 µM), for the others: at the top dose activation, hits mostly activators; 320,000 compounds, 2.4% hits; note: % of control where 0% means no effect; nearly all actives have a fitted effect of over 60% in size
#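 In 1536-well qHTS, Huh7 cells harboring an NPC1 promoter–luciferase construct received compound for 24 h; activation was quantified by luminescence following luciferase reagent addition.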
# An asterisk follows results filed as active; ? = inconclusive; nt = no result shown; ! = a repeat was not active; [ ] = another dose, or the depositor's remark. Hits are enriched below; roughly 9.4% of the tested compounds scored in any of these assays. Calls come from the whole dose curve; as a rule, active = well fitted curve in the direction sought with a large enough effect; inconclusive = small, poorly fitted or top-dose-only effect, or another doubt; inactive = no such curve, though single readings can be large; an effect the other way counts as inactive or inconclusive. Potency is the fitted concentration of half-maximal effect.
SMILES,FLuc counter,ELG1 genotox,SMN2 splice enh,ELG1 DNA repair,Rab9 promoter act,NPC1 promoter act
Cc1nn2c(=O)cc(COC(=O)c3cccc(NC(=O)COc4ccccc4C)c3)nc2s1,24µM*,nt,nt,nt,nt,nt
Cc1cccc(C)c1N1CCN(C(=O)Nc2ccc3c(c2)OCCO3)CC1,9.5µM*,0%,-13%,?,?,?
O=C(Nc1ccc(F)c([N+](=O)[O-])c1)c1ccc2c(c1)OCCO2,6µM*,10%,22%,7%,?,17%
COc1ccc(OCc2cc(C(=O)N(C)Cc3nnc(C)o3)no2)c(Cl)c1,8.5µM*,?,nt,?,3.5µM*,3.2µM*
C(=C\c1ccco1)/c1nc2ccccc2[nH]1,1.9µM*,?,nt,?,0.63µM*,3.5µM*
Cc1cc(OC(=O)c2cccs2)ccc1C(C)C,3µM*,1%,3%,5%,-1%,0%
NC(N)=NC(N)=Nc1ccc(C(=O)O)cc1,nt,nt,-3%[9.22 µM],nt,nt,nt
O=C(CN(c1ccc(F)cc1)S(=O)(=O)c1ccc2c(c1)OCCO2)Nc1ccccc1,0%,-6%,-14%,21µM*,-2%,11%
Cc1ccc2c(c1)c1nnc(SCC(=O)N3CCCc4ccccc43)nc1n2CC(=O)O,6.7µM*,?,nt,?,3.5µM*,3.5µM*
O=C(/C=C/c1ccco1)Nc1ccc(C(=O)N2CCOCC2)cc1,?,3%,21%,?,3%,10%
Cc1cc(C)cc(OCC(=O)Nc2ccc(Cl)c(-c3nc4ncccc4o3)c2)c1,-2%,nt,-17%,nt,nt,nt
CN1CCN(c2ccc(CNC(=O)c3ccc4c(c3)OCCO4)cc2)CC1,-3%,0%,nt,?,4%,1%
CCOC(=O)c1ccc(NC(=S)Nc2ccccc2)cc1,?,8%,?,24%,-2%,1%
CN(C)c1cccc(C(=O)OCC(=O)c2ccc[nH]2)c1,11µM*,?,nt,?,1.4µM*,3.2µM*
OCC1=CC[N+]2(Cc3ccccc3)CCC(O)[C@@H]12 (some centres not stated),nt,nt,4%,nt,nt,nt
CCOC(=O)C1CCCN(C(=O)c2cc(Nc3ccc(OC)c(OC)c3)nc3ccccc23)C1 (configuration not stated),11µM*,-6%,0%,?,5%,-1%
COc1cccc(C(=O)Nc2nnc(-c3ccc(OC)cc3OC)s2)c1,-10%,?,nt,21%,6%,-1%
CCN1CCN(c2cc(-c3ccccc3)nc3cc(-c4cccc(F)c4)nn23)CC1,6%,-5%,-64%,23µM*,-4%,-8%
Cc1ccc(CNC(=O)NC23CC4CC(CC(C4)C2)C3)cc1,-1%,-2%,-20%,-12%,-4%,-1%
O=C(O)/C=C\C(=O)Nc1ccccc1C#Cc1ccccc1,?,1%,-8%,?,-3%,-5%
COc1ccc(-c2cc(=O)n(-c3nc4ccccc4[nH]3)[nH]2)cc1,11µM*,?,?,?,?,21%
COc1ccc(Cc2nnc(N/N=C/c3ccc(O)cc3)[nH]c2=O)cc1OC,-3%,16%,-86%,5.8µM*,-32%,-34%
O=C(CCC1N=C2c3ccccc3N=C(SCc3ccccc3F)N2C1=O)NC1CCCCC1 (configuration not stated),0%,nt,nt,nt,nt,nt
O=S(=O)(c1ccc(-c2csc(-c3cccnc3)n2)cc1)N1CCCCC1,-8%,-8%,-14%,23µM*,-3%,-8%
Oc1ccc(COCc2ccccc2)c2cccnc12,19µM*,8.2µM*,-66%,?,-3%,4%
CCCCNC(=S)NNC(=O)c1cc(-c2ccncc2)nc2ccccc12,9.5µM*,0%,nt,0%,6%,-1%
Cc1cc(NC(=O)c2ccc(Br)o2)ccc1NC(=O)c1ccco1,?,?,nt,?,17%,9%
COc1ccccc1OCc1cc(C(=O)N2CC3C[C@@H]4CC2C[C@H](C3)C4)no1,17µM*,?,nt,?,3.5µM*,4.5µM*
O=c1cc(-c2ccc(O)cc2)oc2ccc3ccccc3c12,0.067µM*,?,nt,?,?,0.89µM*

# Source: PubChem BioAssay (National Center for Advancing Translational Sciences (NCATS))
